The whole screen tested about 310,000 compounds, of which about 14,000 (4.5%) showed an effect of 50% or more. Effects have a minus sign here. Many of the other results were omitted from the sample, so strong results are more common in it than they were.
Target: human ether-à-go-go-related gene (hERG) potassium channel (human, UniProt Q12809)
Experiment: primary screen, population patch clamp on CHO cells stably expressing hERG; higher = less effect of the substance
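Further: peak tail current of the secondary pulse compared with the same well before compound.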

Chain of human ether-à-go-go-related gene (hERG) potassium channel (Q12809 whole entry, looked up): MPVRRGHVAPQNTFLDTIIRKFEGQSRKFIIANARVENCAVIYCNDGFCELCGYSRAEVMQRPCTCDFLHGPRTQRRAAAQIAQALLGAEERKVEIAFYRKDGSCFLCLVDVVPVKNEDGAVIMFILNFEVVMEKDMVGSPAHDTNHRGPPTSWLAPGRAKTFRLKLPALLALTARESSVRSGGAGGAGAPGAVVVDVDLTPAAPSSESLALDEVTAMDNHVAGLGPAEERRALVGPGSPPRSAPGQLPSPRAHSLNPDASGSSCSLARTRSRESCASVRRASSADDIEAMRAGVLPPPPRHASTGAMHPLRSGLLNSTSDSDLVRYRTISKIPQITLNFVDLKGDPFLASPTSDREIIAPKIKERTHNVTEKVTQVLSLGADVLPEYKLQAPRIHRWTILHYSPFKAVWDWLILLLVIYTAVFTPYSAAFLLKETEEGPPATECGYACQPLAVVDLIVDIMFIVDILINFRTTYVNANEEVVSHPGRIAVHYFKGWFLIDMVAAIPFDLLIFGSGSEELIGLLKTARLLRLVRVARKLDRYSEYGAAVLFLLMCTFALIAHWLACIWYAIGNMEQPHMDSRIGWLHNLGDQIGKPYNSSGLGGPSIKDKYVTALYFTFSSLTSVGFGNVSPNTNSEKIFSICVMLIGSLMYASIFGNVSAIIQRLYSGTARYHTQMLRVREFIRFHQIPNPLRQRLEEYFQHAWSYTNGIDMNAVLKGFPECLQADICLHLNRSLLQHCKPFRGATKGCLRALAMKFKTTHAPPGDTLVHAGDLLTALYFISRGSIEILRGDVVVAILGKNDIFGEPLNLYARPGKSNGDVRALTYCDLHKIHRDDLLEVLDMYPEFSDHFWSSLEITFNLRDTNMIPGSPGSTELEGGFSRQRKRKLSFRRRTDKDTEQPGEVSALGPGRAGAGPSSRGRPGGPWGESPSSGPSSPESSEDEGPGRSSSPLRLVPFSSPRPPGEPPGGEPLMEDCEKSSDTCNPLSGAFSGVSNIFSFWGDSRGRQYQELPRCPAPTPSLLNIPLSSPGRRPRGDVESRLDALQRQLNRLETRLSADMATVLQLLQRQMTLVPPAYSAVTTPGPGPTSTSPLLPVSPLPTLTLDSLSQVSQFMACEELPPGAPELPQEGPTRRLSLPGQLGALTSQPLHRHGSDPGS

| Structure (SMILES) | hERG current change (%, negative = inhibition) at 10uM [%] |
| --- | --- |
| COc1ccc(CN2CCN(Cc3cccc4nonc34)CC2CCO)c(C)c1C (stereo not shown) | -68.3 |
| Cn1c(SCc2c(F)cccc2Cl)nc2c(c1=O)SCC2 | 6.6 |
| O=C(NCCCN1CCN(CCCNC(=O)c2cccc(Cl)c2)CC1)c1cccc(Cl)c1 | -74.4 |
| CCNC(=O)C1CC(=O)N(c2ccc(Br)cc2)C1 (stereo not shown) | 2.64 |
| Cc1ccc2nc(SCC(=O)NCc3ccco3)[nH]c2c1 | -0.695 |
| CCOC(=O)c1[nH]c2ccc(OC)cc2c1NC(=O)CCN1CCc2ccccc2C1 | -59.5 |
| CSc1ccc(CN(C)CC(=O)Nc2ccc(NC(C)=O)cc2)cc1 | -25.8 |
| Cc1ccn2c(-c3csc(NCc4ccccc4)n3)c(C)nc2c1.Cl | -72.4 |
| O=C(COc1cc(F)ccc1[N+](=O)[O-])Nc1ccc(N2CCOCC2)cc1 | 7.65 |
| Cc1ccccc1CCN1CCCC(CN(C)C(=O)c2ccc3ncccc3c2)C1 (stereo not shown) | -30.3 |
| Cc1cccc2sc(N(CCCN(C)C)C(=O)c3ccc(S(=O)(=O)N4CCc5ccccc5C4)cc3)nc12.Cl | 13.9 |
| O=C(CSc1nnc(-c2ccccc2O)n1Cc1ccccc1)NNC(=O)c1ccccc1O | 0.52 |
| CCOC(=O)N1CCN(Cc2nc(-c3ccc(OC)cc3)no2)CC1 | -4.74 |
| CCC1CCCCN1CCCn1c(=S)[nH]c2ccccc2c1=O (stereo not shown) | -56.2 |
| Cc1ccc(/C=C2\SC(=S)N(CCC(=O)NNC(=O)c3cccnc3)C2=O)cc1 | 1.06 |
| COc1ccc(CCNC(=O)Cc2ccc([N+](=O)[O-])cc2)cc1OC | -11.6 |
| CC(C)OC(=O)c1cc(C(=O)c2cc(F)ccc2O)coc1=N | -7.34 |
| COc1ccc(-n2cnc3cc(C(=O)N4CCC5(CC4)OCCO5)ccc32)cc1 | -42.8 |
| COc1ccc(C)cc1NC(=O)C(OC(=O)Cn1cnc2c1c(=O)n(C)c(=O)n2C)c1ccccc1 (stereo not shown) | -7.98 |
| CCN(CC)C(=O)/C(=C\c1ccc2c(c1)OCO2)NC(=O)c1ccc(Br)cc1 | -63.5 |
| O=C(NC1CCN(Cc2ccccc2)CC1)c1ccccc1 | -33.3 |
| CCCOc1ccc(N2C(=O)CC(N3CCN(c4nc5ccccc5s4)CC3)C2=O)cc1 (stereo not shown) | 8.46 |
| CCOc1ccccc1CN1CCN(CC2CC2)CC1CCO (stereo not shown) | -2.67 |

| Structure (SMILES) | hERG current change (%, negative = inhibition) at 10uM [%] |
| --- | --- |
| O=C(CCC1CCCN(c2ncccn2)C1)N1CCN(c2ccccn2)CC1 (stereo not shown) | -23 |
| O=C(NC1CCSc2ccccc21)c1cc(S(=O)(=O)N2CCOCC2)ccc1Cl (stereo not shown) | -18 |
| C=CCn1cccc(C(=O)Nc2ccc(SC)cc2)c1=O | -15 |
| CC(=O)NN1C(=O)/C(=C/c2ccc(Br)o2)SC1=S | 2.1 |
| CCC(=O)NC(=S)N1CCN(c2ccc([N+](=O)[O-])cc2Cl)CC1 | -26.4 |
| CCOC(=O)c1sc(NC(=S)NC(=O)C23CC4CC(CC(C4)C2)C3)cc1C | 20.2 |
| CCN1CCCC1CN(Cc1cc2ccc(C)cc2[nH]c1=O)C(=S)Nc1ccccc1OC (stereo not shown) | 46.7 |
| CCn1c(SC(C)C)nnc1C1CCN(S(=O)(=O)c2ccc(OC)cc2)CC1 | -20.6 |
| Cc1cc(-c2ccccc2)nc(N2CCC(C(=O)NC(C)C)CC2)n1 | 4.06 |
| CCOc1ccc(OCCSc2nc3ccccc3[nH]2)cc1 | -0.985 |
| Cl.Clc1ccccc1C(c1nnnn1Cc1ccco1)N1CCN(Cc2ccco2)CC1 (stereo not shown) | -27.6 |
| CCOc1cc(/C=C/c2ccc3cccc([N+](=O)[O-])c3n2)ccc1OCC(=O)N(C)C | -33.4 |
| O=C(NCCN1CCOCC1)c1cc2sccc2n1Cc1ccc(F)cc1 | -47 |
| COc1ccsc1NC(=O)OCc1ccc(Cl)cc1 | -77.8 |
| CCn1nc(C)c(CN2CCN(Cc3ccc(OC)c(C)c3C)C(CCO)C2)c1C (stereo not shown) | -45.8 |
| O=C(NCCN1CCOCC1)c1ccc2c(c1)N(Cc1ccc(F)cc1)C(=O)c1ccccc1S2(=O)=O | 0.647 |
| O=C(COC(=O)c1ccc(Cl)c(S(=O)(=O)N2CCCCC2)c1)NCC1CCCO1 (stereo not shown) | -14.1 |
| CCCSc1nnc(NC(=O)c2ccco2)s1 | 2.42 |
| CCOc1cccc2sc(N(CCN(C)C)C(=O)/C=C/c3cccs3)nc12.Cl | -40.7 |
| CCCCOc1ccc(CN2CCN(CC)CC2)cc1 | -14.2 |
| COc1ccc(C(=O)Nc2nc(C)c(C(C)=O)s2)cc1S(=O)(=O)N1CCOCC1 | 0.765 |
| O=C(c1ccc(F)cc1)N1CCN(c2ccc([N+](=O)[O-])c(N3CCCCC3)c2)CC1 | -15.3 |
| CCc1ccc2[nH]c(=O)c(CN(CCO)C(=O)NCc3ccccc3)cc2c1 | 3.64 |

| Structure (SMILES) | hERG current change (%, negative = inhibition) at 10uM [%] |
| --- | --- |
| O=C(OCc1ccccc1Cl)C1CC(=O)N(Cc2ccco2)C1 (stereo not shown) | 11.4 |
| COc1ccc(/C=C/C(=O)c2ccc(Cl)s2)cc1O | 1.69 |
| Fc1c(F)c(C(F)(F)F)c(F)c(F)c1N/N=C\c1cccs1 | 15.5 |
| Cn1ncc2c(NNC(=O)c3ccccc3Cl)ncnc21 | 10.1 |
| O=C(CNC(=O)c1cccc(F)c1)OCc1cc(=O)n2cc(Br)ccc2n1 | -9.66 |
| OCCCNc1nc(-c2ccccc2)c2cc(Cl)ccc2n1 | 3.04 |
| COc1cc(CNCC(C)C)c(Br)cc1OCC(=O)NCc1ccccc1 | -10.7 |
| COc1ccc(NC(=O)N(Cc2cc3cc(C)ccc3[nH]c2=O)CC2CCCO2)cc1 (stereo not shown) | -25.2 |
| Cc1cccc(C)c1NC(=O)CN(c1ccccn1)S(=O)(=O)c1ccc(F)cc1 | 19.1 |
| CCN1CCN(c2cc(C)c3cc(NC(=O)c4ccc(OC)c(OC)c4)ccc3n2)CC1 | -46 |
| Cc1cccc(OCCCn2c(CO)nc3ccccc32)c1 | -32.3 |
| COc1ccc(C(=O)NCCCNC(=O)c2ccccn2)cc1 | 10.8 |
| Cc1ccccc1C(=O)Nc1ccnn1C1CCN(Cc2cccnc2)CC1 | -77.4 |
| O=C(COC(=O)c1ccccc1C(=O)c1ccc(Cl)cc1)NCC1CCCO1 (stereo not shown) | 1.96 |
| S=C(NCc1ccc(Cl)cc1Cl)Nc1ccccc1 | 10.1 |
| CCC(C)(C(=O)Nc1c(C)cccc1C)N(C)C(=O)c1ccc2ccccc2n1 (stereo not shown) | 8.52 |
| CCCOc1cccc(C2C(C(=O)c3cc4ccccc4o3)=C(O)C(=O)N2c2cc(C)on2)c1 (stereo not shown) | -7.72 |
| CCCCCn1c(SCC(=O)CC(=O)OCC)nc2cc(C(=O)N3CCC(C(N)=O)CC3)ccc2c1=O | -17.7 |
| Br.CCOC(=O)c1c(CSC(=N)N)n(-c2ccc(C)cc2)c2cc(Br)c(OC(C)=O)cc12 | -65.4 |
| COc1ccc(CCNC(=O)c2ccccc2C(=O)NCCc2ccc(OC)cc2)cc1 | -12 |
| COc1cccc(/C=N/Nc2cc(Cl)nc(C)n2)c1O | 20.8 |
| COc1ccc(-n2nc(C(=O)NCC(=O)N3CCN(c4ccccc4OC)CC3)c3ccccc3c2=O)cc1OC | -34.5 |
| CC1CCC2CCCCC2N1C(=O)c1cc([N+](=O)[O-])cc([N+](=O)[O-])c1 (stereo not shown) | 2.18 |

| Structure (SMILES) | hERG current change (%, negative = inhibition) at 10uM [%] |
| --- | --- |
| CCCc1ccc(-c2cc(C(=O)N3CCN(c4ccccn4)CC3)c3ccccc3n2)cc1 | 13.4 |
| Cc1ccc(S(=O)(=O)N2CCN(C3CC(=O)N(CCc4ccccc4)C3=O)CC2)cc1C (stereo not shown) | -27.7 |
| Oc1ccc(C[C@@H]2CNCCN2CCc2cccc3ccccc23)cc1 | -64.5 |
| CCN(C(=O)CSc1nc2ccc([N+](=O)[O-])cc2s1)C1CCS(=O)(=O)C1 (stereo not shown) | -61.8 |
| O=C(C1=C[C@@H](c2ccccc2)C[C@@H](OCCCCO)O1)N1CCN(Cc2ccc3c(c2)OCO3)CC1 | -55.2 |
| COC(=O)c1ccc(NC(=O)c2ccc3c(c2)C(=O)N(Cc2cccnc2)C3=O)cc1 | -23.2 |
| CC(=O)c1c(C)[nH]c(C(=O)CSc2nc3ccccc3c(=O)n2CCCN2CCOCC2)c1C | -15.5 |
| CSc1cccc(NC(=S)N(CCC(C)C)C2CCN(C(C)C)CC2)c1 | -52.5 |
| COc1ccc(-n2c(COc3ccc(C)cc3)nnc2SCc2ccc(C#N)cc2)cc1 | -29.6 |
| Cc1sc2nc(-c3ccc(Br)cc3)oc(=O)c2c1C | 13.3 |
| CCCn1c(N2CCN(S(=O)(=O)Cc3ccccc3)CC2)nc2ccccc21 | 4.46 |
| Cc1c(C(=O)NC2CCN(Cc3ccccc3)C2)oc2c(Cl)cccc12 (stereo not shown) | -71.8 |
| CC(=O)Nc1ccc(S(=O)(=O)NCc2ccccn2)cc1 | 9.6 |
| CCOc1ccc(OCC(=O)OCC(=O)N2CCN(C(=O)c3ccco3)CC2)cc1 | -21.9 |
| COc1ccc(OC)c(NC(=O)c2nc(-c3ccccc3)oc2C)c1 | -6.31 |
| CCOC(=O)C1(CCc2ccccc2)CCN(Cc2cccc3nccnc23)CC1 | -60.5 |
| COC(=O)C1=C(c2ccc(F)cc2OCc2ccccc2)C[C@@H]2CC[C@H]1N2C(=O)NCCCc1ccccc1 | 4.96 |
| O=C(CNC(=O)c1ccc(OC(F)F)cc1)Nc1cccc(S(=O)(=O)N2CCCC2)c1 | -70.3 |
| CCOC(=O)C1CCN(S(=O)(=O)c2ccc3c4c2CC(=O)N4CC(C)S3)CC1 (stereo not shown) | -57.1 |
| C=C(C)c1cccc(C(C)(C)NC(=O)NC2CN3CCC2CC3)c1 (stereo not shown) | 1.14 |
| CN(C)S(=O)(=O)N1CCN(C(=O)N2CCCCC2)CC1 | 3.64 |
| COC(=O)c1ccc(N=C2SCC(=O)N2C)cc1 | 14.3 |

From PMC4336329 (PLoS ONE, 2015)
